PubChem BioAssay (NCATS)
The source made the active and inactive calls. The call rests on the fitted dose curve; in most records, active means well fitted activation curve with a large enough effect; inconclusive means small, poorly fitted or top-dose-only effect; inactive means flat fitted curve, though single readings scatter.

Experiment: Confirmation and Secondary Assay for Modulators of Hemoglobin Beta Chain Splicing at IVS2 705 locus (AID 930);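 further: GFP fluorescence per well restored by corrected splicing of the IVS2-705 intron in EGFP; % of control where 0% means no effect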
Details: HeLa EGFP-705 splicing reporter, GFP fluorescence, 48 h; series mostly up to 46.1 µM; activation: at the top concentration
How it was run: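 Secondary splice-site specificity test uses HeLa expressing CMV-driven EGFP interrupted by IVS2-705; cells were treated 2 days at 37C with 500 nM antisense PNA as positive control.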

activation, inactive:
COc1cccc(-c2cc(=O)c3ccc(OC)cc3o2)c1 -0.389% [at 38.3 µM]
COc1ccc(-c2coc3c(OC)c(OC)cc(O)c3c2=O)cc1 4.58%
CNC1CCC(c2ccc(Cl)c(Cl)c2)c2ccccc21 (centres undefined) 0.495%
CC(C)c1c(O)ccc2c1CCC1C(C)(C)CCC[C@@]21C (some centres undefined) 1.43%
COc1ccc(C2COc3c(ccc(O)c3OC)C2)c(OC)c1O (centres undefined) -0.445%
C=C1C([C@@]2(C)C(OC(C)=O)CC(=O)O[C@@](C)(COC(C)=O)C2CC(=O)OC)C(OC=O)C(OC(=O)C(O)C(C)CC)[C@]2(C)C(c3ccoc3)CC(=O)C12O (some centres undefined) -0.267%
C=CC(C1=CC(=O)C(OC)=C(OC)C1=O)c1ccccc1 (centres undefined) 2.38% [at 38.3 µM]
CC1(C)CC[C@]2(C(=O)O)C(O)C[C@@]3(C)C(=CCC4[C@@]5(C)CCC(O)C(C)(C)C5CC[C@@]43C)C2C1 (some centres undefined) -0.0143% [at 38.3 µM]
CCC(=O)OCC(=O)C1(OC(=O)CC)C(C)CC2C3CCC4=CC(=O)C=CC4(C)C3(Cl)C(O)CC21C (centres undefined) 0.241%
COC(=O)c1c(C)cc(O)cc1O -0.337% [at 38.3 µM]
C#CCCCCCCCCCCCC(O)CC(O)COC(C)=O (centres undefined) -0.511%
CCCN1CC(CSC)C[C@H]2c3cccc4[nH]cc(c34)C[C@H]21 (some centres undefined) 0.913%
CCC1CN2CCc3cc(OC)c(OC)cc3C2CC1CC1NCCc2cc(OC)c(OC)cc21 (centres undefined) 4.26%

outcome, inactive:
COc1cc(C2c3cc4c(cc3C(O)[C@H]3COC(=O)C23)OCO4)cc(OC)c1OC (some centres undefined)
